Inconclusive results are not listed. The source made the active and inactive calls. Unless noted, no rule for the calls is given here.
Columns and labels:
[1] = qHTS profiling of the MIPE4 collection as inhibitors of Plasmodium falciparum (3D7) proliferation (AID 743344);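 also: scaled between DMSO vehicle wells and 0.29 µM artemisinin as full inhibition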; conditions: P. falciparum 3D7 in erythrocytes, SYBR Green DNA fluorescence, 72 h; at 28.5 µM unless noted
Method in brief: (§1)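 Erythrocytes infected with P. falciparum (0.3% parasitemia, 2.5% hematocrit) incubated with compounds 72 h at 37 C, 5% CO2. Lysis with saponin/Triton buffer containing SYBR Green I, overnight at room temperature in the dark; DNA fluorescence (485/535 nm) normalised to 0.29 uM artemisinin and DMSO.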

[2] = qHTS profiling of the MIPE4 collection as inhibitors of Plasmodium falciparum (DD2) proliferation (AID 743345); conditions: P. falciparum Dd2 in erythrocytes, SYBR Green DNA, 72 h; at 28.5 µM unless noted
Method in brief: as §1

[3] = qHTS profiling of the MIPE4 collection as inhibitors of Plasmodium falciparum (DD2) proliferation (Rep 2) (AID 743346); conditions: P. falciparum Dd2 in erythrocytes, SYBR Green DNA, 72 h; at 28.5 µM unless noted
Method in brief: as §1

[4] = qHTS profiling of the MIPE4 collection as inhibitors of Plasmodium falciparum (HB3) proliferation (AID 743347);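 also: plate controls were DMSO vehicle wells for no effect and artemisinin wells for full effect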; conditions: P. falciparum HB3 in erythrocytes, SYBR Green DNA, 72 h; at 28.5 µM unless noted
Method in brief: as §1

[5] = High-throughput drug toxicity screening in the BPDCN cell line Gen2.2 (AID 1224824); conditions: Gen2.2 BPDCN cells; at 45.8 µM (top of the series) unless noted;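 also: cells exposed to compounds for 48 h before reading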
Method in brief: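 Readout is ATP luminescence from Gen2.2 cells after two days of drug exposure in serum-containing medium at 37 °C. Values express percent activity, with vehicle defining full signal and 9.2 uM bortezomib defining zero.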

[6] = High-throughput drug toxicity screening in the BPDCN cell line Cal-1 (AID 1224825); conditions: Cal-1 BPDCN cell viability, qHTS; at 45.8 µM (top of the series) unless noted
Method in brief: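 Cal-1 cells, 500 per well in phenol-red-free RPMI with 10% FBS, exposed to compounds for 48 hours at 37C, 5% CO2. Viability read by CellTiter-Glo luminescence; percent activity normalized to DMSO (100%) and 9.2 uM bortezomib final (0%).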

[7] = qHTS assay for measurement of the activity of small molecule inhibitors on Zika virus induced Caspase-3 activity in human iPSC derived neural progenitor cells (hNPCs) (AID 1224857; active = well fitted curve in the direction sought with a large enough effect; an effect the other way counts as inactive or inconclusive; also: nearly all actives have a fitted effect of over 65% in size; also: potency is read from the fitted curve at half-maximal effect); conditions: hNPCs ZIKV-induced caspase-3/7, Caspase-Glo luminescence, 6 h; series mostly up to 45.7 µM
Method in brief: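 Values are percent inhibition of virus-induced caspase-3/7 signal, scaled between uninfected cells and ZIKV-infected cells. Infection used 2 FFU/cell for 6 h after 1 h compound exposure.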

[8] = qHTS assay for measurement of the activity of small molecule inhibitors on Zika virus induced Caspase-3 activity in human astrocytoma cells (AID 1224859; active = well fitted curve in the direction sought with a large enough effect; an effect the other way counts as inactive or inconclusive;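 also: plate controls were ZIKV-infected untreated cells for no effect and uninfected cells for full effect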); conditions: SNB-19 ZIKV-induced caspase-3/7, luminescence, 6 h; series mostly up to 45.7 µM
Method in brief: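 Compound added 1 h pre-infection; ZIKV 2 FFU/cell on SNB-19 cells, 6 h, 37 C/5% CO2. Caspase-Glo 3/7 luminescence; values as % inhibition of ZIKV-induced caspase activity.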

[9] = qHTS Screen of the MIPE 4.0 Collection Against Ewings Sarcoma (RDES) (AID 1259252; active = well fitted curve in the direction sought with a large enough effect; an effect the other way counts as inactive or inconclusive; also: nearly all actives have a fitted effect of over 35% in size; also: potency is read from the fitted curve at half-maximal effect); conditions: RD-ES Ewing sarcoma viability, CellTiter-Glo, 48 h; series mostly up to 45.8 µM
Method in brief: (§2)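 Log-phase cells in RPMI with 5% FBS attached for 4 h, then received compounds as a titration for 48 h at 37C, 5% CO2. Viability was read by CellTiter-Glo luminescence and normalized to DMSO and no-cell wells.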

[10] = qHTS Screen of the MIPE 4.0 Collection Against Ewings Sarcoma (TC71) (AID 1259253; active = well fitted curve in the direction sought with a large enough effect; an effect the other way counts as inactive or inconclusive; also: nearly all actives have a fitted effect of over 40% in size; also: potency is read from the fitted curve at half-maximal effect); conditions: TC71 Ewing sarcoma viability, CellTiter-Glo, 48 h; series mostly up to 45.8 µM
Method in brief: as §2

[11] = qHTS profiling for inhibitors of Plasmodium falciparum (HB3) proliferation (AID 743324; active = well fitted curve in the direction sought with a large enough effect; an effect the other way counts as inactive or inconclusive;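 also: 100% = DMSO vehicle wells and 0% = artemisinin-treated control wells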); conditions: Plasmodium falciparum HB3 blood-stage proliferation; at 28.7 µM (top of the series) unless noted
Method in brief: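 P. falciparum HB3 grown in erythrocytes (0.3% parasitemia, 2.5% hematocrit final) with compound for 72 h at 37 C, 5% CO2. Parasite DNA detected by SYBR Green after saponin/triton lysis overnight; normalized to 0.29 uM artemisinin and DMSO.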

[12] = Identifying Small Molecule Inhibitors of Pancreatic Cancer Stem Cells (A2780, Spheroid) (AID 1259357; active = well fitted curve in the direction sought with a large enough effect; an effect the other way counts as inactive or inconclusive;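 also: spheroids pre-formed over 14 days in stem cell medium on hydrogel; compound exposure lasted 48 h before the ATP luminescence read; 100% = DMSO treated cells and 0% = wells without cells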); conditions: Potency: A2780 spheroid viability; series mostly up to 46.1 µM
Method in brief: (§3)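 Spheroids grown 14 days in stem cell media on nonadherent hydrogel before screening; cells attached 4 h, then compound exposure 48 h at 37C, 5% CO2. CellTiter-Glo luminescence normalized to DMSO (no inhibition) and no-cell wells (full inhibition).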

[13] = Identifying Small Molecule Inhibitors of Pancreatic Cancer Stem Cells (Panc1, Adherent) (AID 1259362; active = well fitted curve in the direction sought with a large enough effect; an effect the other way counts as inactive or inconclusive;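 also: compound exposure lasted 48 h before the viability read; plate controls were DMSO-treated cells for no effect and cell-free media wells for full effect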); conditions: Potency: viability; series mostly up to 46.1 µM
Method in brief: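 Luminescent ATP readout (CellTiter-Glo) quantifies surviving cells after a 48 h drug incubation. Normalization uses DMSO wells as no inhibition and media-only wells as full inhibition; bortezomib served as positive control.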

[14] = Identifying Small Molecule Inhibitors of Pancreatic Cancer Stem Cells (SN12C, Spheroid) (AID 1259360; active = well fitted curve in the direction sought with a large enough effect; an effect the other way counts as inactive or inconclusive;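 also: 100% = DMSO-treated cells and 0% = wells without cells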); conditions: Potency: SN12C spheroid viability; series mostly up to 46.1 µM
Method in brief: as §3

| Compound | parasite growth, % of DMSO control [1] | parasite growth remaining, % of DMSO control (lower = more inhibition) [2] | parasite growth, % of control (lower = inhibition) [3] | growth, % of control [4] | cell viability, % of control (lower = more cytotoxic) [5] | viability (% of control) [6] | Potency [7] | Potency [8] | Potency [9] | Potency [10] | remaining proliferation (% of control), lower = more inhibition [11] | Potency [12] | Potency [13] | Potency [14] |
| --- | --- | --- | --- | --- | --- | --- | --- | --- | --- | --- | --- | --- | --- | --- |
| CC1=C(CC(=O)O)c2cc(F)ccc2C1=Cc1ccc(S(C)=O)cc1 (stereo not given) | 79.1% | 91.5% | 64.2% | 52.4% | 6.5% | 7.86% | inactive | inactive | 1.18 µM (active) | 1.32 µM (active) | – | – | – | – |
| COC1CCC(C(=O)c2ccc3nc4c(cc3c2)CCCO4)CC1 (stereo not given) | 21.8% | 31.2% | 15.9% | 11.8% | 98% | 85.9% | inactive | inactive | 13.2 µM (active) | 16.6 µM (active) | – | – | – | – |
| CC[C@H](C=C[C@@H](C)[C@H]1CC[C@H]2[C@@H]3CC=C4C[C@@H](O)CC[C@]4(C)[C@@H]3CC[C@]12C)C(C)C | – | 104% [at 9.64 µM] | – | – | 72.7% [at 23.2 µM] | 108% [at 23.2 µM] | inactive | inactive | inactive | inactive | – | – | – | – |
| C#C[C@]1(O)CC[C@H]2[C@H]3CCc4cc(OC)ccc4[C@H]3CC[C@@]21C | 76.5% | 98.2% | 90.2% | – | 211% | 98% | inactive | inactive | 20.9 µM (active) | 29.6 µM (active) | – | – | – | – |
| c1cc(OCCN2CCCCC2)cc(-c2n[nH]c3ccc(-c4ncn[nH]4)cc23)c1 | 8.07% | 9.76% | 9.96% | 3.58% | 107% | 20.5% | inactive | inactive | 10.5 µM (active) | 23.5 µM (active) | – | – | – | – |
| CCCCCCCCCCCCCC(=O)N[C@H](CO)[C@H](O)c1ccc([N+](=O)[O-])cc1 | 55.9% | 85.8% | 33% | 24.3% | 1.84% | 5.68% | inactive | inactive | inactive | inactive | 73.2% | inactive | inactive | – |
| CCOC(=O)[C@H](CCc1ccccc1)N[C@@H](C)C(=O)N1CCCC1C(=O)O (stereo not given in full) | 53.7% | 91.5% | 75.7% | 95.2% | 190% | 76.8% | inactive | inactive | 20.9 µM (active) | 16.6 µM (active) | – | – | – | – |
| CN1C(=O)C[C@H](C(=O)N[C@@H](Cc2cnc[nH]2)C(=O)N2CCC[C@@H]2C(N)=O)NC1=O | – | 33.3% | – | – | 61% | 29.3% | inactive | inactive | 20.9 µM (active) | 20.9 µM (active) | – | – | – | – |
| CN(C)c1ccc(-c2nc3ncc(Cl)c(N4CCN(CC(=O)Nc5nccs5)CC4)c3[nH]2)cc1 | 6.94% | 9.69% | 8.18% | 2.92% | 3.51% | 8.53% | inactive | inactive | 20.9 µM (active) | 18.7 µM (active) | – | – | – | – |
| Cc1ccc2c(=O)c3cccc(CC(=O)O)c3oc2c1C | 95.5% | 94% | 76.8% | 101% | 78% | 50.1% | inactive | inactive | 18.7 µM (active) | 18.7 µM (active) | – | – | – | – |
| COc1ccc2cc1Oc1ccc(cc1)C[C@H]1c3cc(c(OC)cc3CCN1C)Oc1c(OC)c(OC)cc3c1[C@H](C2)N(C)CC3 | – | – | – | 13.9% | 146% | 94.6% | inactive | inactive | 20.9 µM (active) | 20.9 µM (active) | – | – | – | – |
| CCOC(=O)[C@@H](N)CCC(=O)N[C@@H](CSCc1ccccc1)C(=O)N[C@@H](C(=O)OCC)c1ccccc1 | 89.7% | 86.5% | 163% | 101% | 39.6% | 90.7% | inactive | inactive | inactive | inactive | 64.9% | – | inactive | inactive |
| C[C@@H](O)[C@H]1C(=O)N2C(C(=O)OCOC(=O)C(C)(C)C)=C(SC3CN(C4=NCCS4)C3)[C@H](C)[C@H]12 | 66% | 99.9% | 107% | 104% | 58.2% | 39.5% | inactive | inactive | inactive | inactive | – | – | – | – |
| COc1ccc(-c2ccc3ncc4c(c3c2)n(-c2ccc(N3CCNCC3)c(C(F)(F)F)c2)c(=O)n4C)cn1 | 7.25% | 6.37% | 9.13% | 3.39% | 0.968% | 0.939% | inactive | inactive | 0.0469 µM (active) | 0.0059 µM (active) | – | – | – | – |
| C[C@@H](N)c1ccc(C(=O)Nc2ccnc3[nH]ccc23)cc1 | 49.7% | 78.2% | 49.3% | – | 6.34% | 12.2% | 26.4 µM (active) | inactive | 18.7 µM (active) | 16.6 µM (active) | – | – | – | – |
| OC[C@H]1O[C@@H](Oc2ccc(O)cc2)[C@H](O)[C@@H](O)[C@H]1O | 82.1% | 94.8% | 127% | 93.4% | 146% | 83.5% | inactive | inactive | inactive | 18.7 µM (active) | – | – | – | – |
| CCC[C@H](N[C@@H](C)C(=O)N1[C@@H]2CCCC[C@H]2C[C@H]1C(=O)O)C(=O)OCC | 69% | 77.5% | 41.1% | 98.7% | 64.1% | 104% | inactive | inactive | inactive | 14.8 µM (active) | – | – | – | – |

From PubChem BioAssay (NCATS)
